Test results reported in PubChem BioAssay AID1159580 (chemical genetic matrix, 2015).
The campaign covered roughly 5,500 compounds. About 2,000 (36%) were called active. Roughly 18% stayed inconclusive and do not appear here. No stated cut-off is given here; in the data, active means normalized growth mostly below about 0.91 (no sharp cut-off); inconclusive means no clear call, values can overlap the other calls; inactive means mostly above about 0.92. Some of the results follow.

Assay: chemical genetic growth profiling, strain panel (AID 1159580);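 further: tested at 20 µM; growth read once vehicle control cultures reached saturation at 30 °C; 1 = growth at the plate median or of vehicle wells; lower values mean less growth of the strain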
Settings: S. cerevisiae deletion strains, growth OD

Measured: normalized growth

CC(=O)OCC(=O)[C@@]1(O)CCC2C3CC[C@@H]4C[C@H](O)CC[C@]4(C)C3C(=O)C[C@@]21C (some centres not stated)
inactive: locus YAL021C, strain ccr4, active compounds read low 1.02 | locus YAL026C, strain drs2, active compounds read low 1.01 | locus YAL030W, strain snc1, active compounds read low 1.02 | locus YBL061C, strain skt5, active compounds read low 1.03 | locus YBR009C, strain hhf1, active compounds read low 1.03 | locus YBR023C, strain chs3, active compounds read low 1.02 | locus YBR171W, strain sec66, active compounds read low 1.03 | locus YBR231C, strain swc5, active compounds read low 1.02 | locus YBR279W, strain paf1, active compounds read low 1.03 | locus YCL011C, strain gbp2, active compounds read low 1.04 | locus YCL016C, strain dcc1, active compounds read low 1.04 | locus YCL061C, strain MRC1, active compounds read low 1.03 | locus YCL069W, strain vba3, active compounds read low 1.01 | locus YCR088W, strain abp1, active compounds read low 1.01 | locus YDL005C, strain med2, active compounds read low 1.02 | locus YDL040C, strain nat1, active compounds read low 1.02 | locus YDR001C, strain nth1, active compounds read low 1.01 | locus YDR069C, strain doa4, active compounds read low 1.02 | locus YDR137W, strain rgp1, active compounds read low 1.06 | locus YDR159W, strain sac3, active compounds read low 1.01 | locus YDR195W, strain ref2 0.988 | locus YDR297W, strain sur2, active compounds read low 1.01 | locus YDR334W, strain swr1, active compounds read low 1.01 | locus YDR335W, strain msn5, active compounds read low 1.01 | locus YDR392W, strain spt3, active compounds read low 0.983 | locus YEL003W, strain gim4, active compounds read low 1.01 | locus YEL037C, strain rad23, active compounds read low 1 | locus YEL061C, strain CIN8 (second series), active compounds read low 1.01 | locus YER015W, strain faa2, active compounds read low 1.01 | locus YER016W, strain bim1, active compounds read low 1.02 | locus YER111C, strain swi4, active compounds read low 1.02 | locus YER155C, strain BEM2 (second series), active compounds read low 1.03 | locus YFR010W, strain ubp6, active compounds read low 1.01 | locus YGL167C, strain pmr1, active compounds read low 1.01 | locus YGL173C, strain kem1, active compounds read low 1.03 | locus YGL227W, strain vid30, active compounds read low 1.02 | locus YGL240W, strain doc1, active compounds read low 1.03 | locus YGL253W, strain hxk2, active compounds read low 1.01 | locus YHR013C, strain ard1, active compounds read low 1.03 | locus YHR027C, strain rpn1, active compounds read low 1.01 | locus YHR142W, strain chs7, active compounds read low 1.02 | locus YJL092W, strain hpr5, active compounds read low 1.01 | locus YJL095W, strain BCK1 (second series), active compounds read low 1.02 | locus YJL115W, strain asf1, active compounds read low 1.02 | locus YJL129C, strain trk1, active compounds read low 1.05 | locus YJL154C, strain vps35, active compounds read low 1.01 | locus YJL164C, strain tpk1, active compounds read low 1.03 | locus YJL166W, strain qcr8, active compounds read low 1.03 | locus YJL187C, strain SWE1, active compounds read low 1.02 | locus YKL160W, strain elf1, active compounds read low 1.03 | locus YKR026C, strain gcn3, active compounds read low 1.01 | locus YKR091W, strain srl3, active compounds read low 1.02 | locus YLL001W, strain dnm1, active compounds read low 1.03 | locus YLL026W, active compounds read low 1.02 | locus YLL041C, strain sdh2, active compounds read low 1.01 | locus YLR027C, strain aat2, active compounds read low 1.02 | locus YLR221C, strain rsa3, active compounds read low 1.05 | locus YLR258W, strain gsy2, active compounds read low 1.02 | locus YLR262C, strain YPT6 (second series), active compounds read low 1.04 | locus YLR320W, strain mms22, active compounds read low 1.07 | locus YLR342W, strain FKS1, active compounds read low 1.01 | locus YLR357W, strain rsc2, active compounds read low 1.03 | locus YLR370C, strain arc18, active compounds read low 1.02 | locus YLR384C, strain iki3, active compounds read low 1.02 | locus YML120C, strain ndi1, active compounds read low 1.01 | locus YMR058W, strain fet3, active compounds read low 1.01 | locus YMR125W, strain sto1, active compounds read low 1.02 | locus YMR129W, active compounds read low 1.01 | locus YMR205C, strain PFK2, active compounds read low 1.03 | locus YMR231W, strain pep5, active compounds read low 1.01 | locus YNL071W, strain lat1, active compounds read low 1.02 | locus YNL209W, strain ssb2, active compounds read low 1.02 | locus YNL248C, strain rpa49, active compounds read low 1.01 | locus YNL322C, strain KRE1 (second series), active compounds read low 1.03 | locus YNR049C, strain mso1, active compounds read low 1.01 | locus YOR001W, strain rrp6, active compounds read low 1.01 | locus YOR070C, strain gyp1, active compounds read low 1.02 | locus YOR080W, strain dia2, active compounds read low 1.02 | locus YOR083W, strain WHI5, active compounds read low 1.04 | locus YOR106W, strain vam3, active compounds read low 1.02 | locus YOR265W, strain rbl2, active compounds read low 1.02 | locus YOR270C, strain vph1, active compounds read low 1.03 | locus YOR290C, strain snf2, active compounds read low 1 | locus YPL051W, strain arl3, active compounds read low 1.02 | locus YPL078C, strain atp4, active compounds read low 1.02 | locus YPL106C, strain sse1, active compounds read low 1.07 | locus YPL240C, strain hsp82, active compounds read low 1.02

CC(=O)[C@H]1CCC2C3CC=C4C[C@@H](OS(=O)(=O)O)CC[C@]4(C)C3CC[C@@]21C (some centres not stated)
inactive: locus YAL040C, strain CLN3, active compounds read low 0.959 | locus YCL061C, strain MRC1 (second series), active compounds read low 0.981 | locus YDR363W, strain ESC2, active compounds read low 1.01 | locus YER002W, strain NOP16, active compounds read low 0.979 | locus YMR263W, strain SAP30, active compounds read low 0.978 | locus YMR307W, strain GAS1, active compounds read low 0.997 | locus YNL175C, strain NOP13, active compounds read low 0.988 | locus YNL197C, strain WHI3, active compounds read low 1 | locus YNL224C, strain SQS1, active compounds read low 0.984 | locus YNL322C, strain KRE1, active compounds read low 0.964 | locus YOR083W, strain WHI5 (second series), active compounds read low 0.975 | locus YPL241C, strain CIN2, active compounds read low 0.984

CC(=O)C1CCC2C3CC=C4CC(OS(=O)(=O)O)CC[C@]4(C)C3CC[C@]12C (some centres not stated)
inactive: locus YHR030C, strain SLT2, active compounds read low 0.973 | locus YHR079C, strain IRE1, active compounds read low 0.984 | locus YJL095W, strain BCK1, active compounds read low 0.953 | locus YJR066W, strain TOR1, active compounds read low 0.877 | locus YLR113W, strain HOG1, active compounds read low 1.03 | locus YNL183C, strain NPR1, active compounds read low 0.902 | locus YOR231W, strain MKK1, active compounds read low 0.977 | locus YPL256C, strain CLN2, active compounds read low 0.975
